Records with an inconclusive call do not appear. The source made the active and inactive calls. The call rests on the fitted dose curve.
Test: Nuclear factor erythroid 2-related factor 2/antioxidant responsive element (Nrf2/ARE) small molecule agonists: luciferase reporter gene qHTS assay in human keratinocytes (AID 1919969); further: nearly all actives have a fitted effect of over 35% in size
Conditions: KeratinoSens HaCaT ARE-luciferase, luminescence, 24 h; series mostly up to 92.4 µM; activity, positive = activation: at the top concentration
Text: National Center for Advancing Translational Sciences [NCATS]
Division of Preclinical Innovation [DPI]
U.S. Environmental Protection Agency [EPA]
National Institutes of Environmental Health Sciences [NIEHS]
National Toxicology Program [NTP]
U.S. Food and Drug Administration [FDA]
Oxidative stress has been implicated in the pathogenesis of a variety of diseases ranging from cancer to neurodegeneration. The antioxidant response element (ARE) signaling pathway plays an important role in the amelioration of oxidative stress. The KeratinoSens (Givaudan, Switzerland) is an in vitro test method which quantifies luciferase induction as a measure of activation of Keap1-Nrf2-antioxidationt/electrophile response element (ARE) dependant pathway in HaCaT human keratinocytes stably transfected with a selectable plasmid. The KeratinoSens assay is a cell-based assay with a reporter cell line to detect potential skin sensitizers by their ability to induce the Nrf2/ARE-response. The activation of the report gene under culture conditions can be detected by ONE-Glo Luciferase Assay System (Promega, Madison, WI). This cell line has been used to screen the Tox21 10K compound library to identify agonists that induce oxidative stress. The cytotoxicity of the Tox21 compound library against the KS-ARE cell line was tested in parallel by measuring the cell viability using CellTiter- Fluor assay system (Promega, Madison, WI) in the same wells.
HaCaT derived cell line KeratinoSens were dispensed at 1,500 cells/5uL/well in 1536-well white wall/solid bottom plates using a Multidrop Combi (ThermoFisher Scientific, Waltham, MA) dispenser. After the assay plates were incubated at 37 C/5% CO2 for 5 h, 23 nL of compounds dissolved in DMSO, positive controls or DMSO only was transferred to the assay plate by a pintool workstation (Kalypsys, San Diego, CA). The plates were incubated at 37 C/5% CO2 for 23 h, followed by addition of 1uL/well of CellTiter-Fluor reagent into the assay plates using a Flying Reagent Dispenser (Aurora Discovery, San Diego, CA) for cell viability readout that measures cytotoxicity. After 1 h incubation at 37 C/5% CO2 the fluorescence intensity was measured using a ViewLux (PerkinElmer, Shelton, CT) plate reader. Then 4uL/well of One-Glo were added using a Flying Reagent Dispenser. After the plates were incubated at room temperature for 30 min, the luminescence intensity in the assay plates was measured using ViewLux plate reader.
On the % scale 0 is the no-effect control and ±100 the full control effect; potency means the concentration at half of the fitted maximal effect.

| Structure (SMILES) | activity, positive = activation | Potency |
| --- | --- | --- |
| CCCCCCCC[N+](CCCCCCCC)(CCCCCCCC)CCCCCCCC | -13% (inactive) | – |
| O=C1[C@H](CC[C@H](O)c2ccc(F)cc2)[C@@H](c2ccc(O)cc2)N1c1ccc(F)cc1 | -3.48% [at 42.5 µM] (inactive) | – |
| Cc1ccsc1/C=C/C1=NCCCN1C | 2.59% [at 42.5 µM] (inactive) | – |
| CCc1cccc(CC)c1NC(=O)CN(CC(=O)O)CC(=O)O | -1.21% [at 42.5 µM] (inactive) | – |
| CCN1CCC[C@H]1CNC(=O)c1cc(S(N)(=O)=O)ccc1OC | -0.158% [at 42.5 µM] (inactive) | – |
| CCCC(C(=O)OCCN(CC)CC)(c1ccccc1)c1ccccc1 | 1.16% [at 42.5 µM] (inactive) | – |
| CCCCCCCCCCCCCC(=O)OCC | -9.9% (inactive) | – |
| CC1c2ccccc2CN1NC(=O)c1ccc(Cl)c(S(N)(=O)=O)c1 (stereo not given) | -2.8% [at 42.5 µM] (inactive) | – |
| C=CCOC(=O)/C=C\C(=O)OCC=C | – | 24.8 µM (active) |
| COc1cc2nc(N3CCN(C(=O)c4ccco4)CC3)nc(N)c2cc1OC | -0.0377% [at 19 µM] (inactive) | – |
| CCCCCCCCCCCCCC=O | 0.0623% [at 8.39 µM] (inactive) | – |
| Nc1c2c(nc3c1CCC3)CCCC2 | -0.126% [at 42.5 µM] (inactive) | – |
| Oc1ccc2c(c1)OCO2 | 2.4% (inactive) | – |
| COc1cc2c(N3CCN(C(=O)Nc4ccc(OC(C)C)cc4)CC3)ncnc2cc1OCCCN1CCCCC1 | 18.6% [at 42.5 µM] (inactive) | – |
| C=CC(=O)OCCCCCCCCCC | -11.2% (inactive) | – |
| CCOC(=O)CC#N | 8.25% (inactive) | – |
| O=c1cc[nH]cc1 | 8.72% (inactive) | – |
| Nc1ccc(C(=O)OCCCOC(=O)c2ccc(N)cc2)cc1 | 2.48% (inactive) | – |
| BrCCCCCBr | -0.418% (inactive) | – |
| CC(=O)[C@H]1CC[C@H]2[C@@H]3C[C@H](C)C4=CC(=O)CC[C@]4(C)[C@H]3[C@@H](O)C[C@]12C | 1.99% [at 42.5 µM] (inactive) | – |

| Structure (SMILES) | activity, positive = activation | Potency |
| --- | --- | --- |
| O=C1Nc2cc(Cl)ccc2Oc2ccccc21 | 9.18% [at 42.5 µM] (inactive) | – |
| O=S(=O)(c1ccccc1)c1ccc(Cl)cc1 | -8.03% (inactive) | – |
| O=c1[nH]cnc2ccccc12 | – | 0.0631 µM (active) |
| CC(C)=CCC/C(C)=C\C#N | -0.411% (inactive) | – |
| C(=C/c1ccccc1)/c1ccccc1 | 20.4% (inactive) | – |
| CCCCCCCCOCCCN | -16.5% (inactive) | – |
| CN1CCN(N)CC1 | -1.05% [at 42.5 µM] (inactive) | – |
| CCCCCCCCc1ccc(S(=O)(=O)O)cc1 | 5.07% (inactive) | – |
| CN(C)CCCN1c2ccccc2Sc2ccccc21 | 26.4% [at 42.5 µM] (inactive) | – |
| CC(C(=O)O)c1ccc(/C=C2\CCCCC2=O)cc1 (stereo not given) | – | 23.7 µM (active) |
| CC(COc1ccccc1)NC(C)C(O)c1ccc(O)cc1 (stereo not given) | 3.9% [at 42.5 µM] (inactive) | – |
| CC(=O)CC(=O)OC(C)(C)C | 1.14% (inactive) | – |
| CCN(CC)CCNc1ccc(CNC=O)c2sc3ccc(OC)cc3c(=O)c12 | – | 24.3 µM (active) |
| NC(CS)C(=O)O (stereo not given) | -5.47% [at 42.5 µM] (inactive) | – |
| CC(C)(C)OC(=O)N1C[C@@H](F)C[C@H]1C(=O)O | -0.583% (inactive) | – |
| CN1CCN(CCCN2c3ccccc3Sc3ccc(C(F)(F)F)cc32)CC1 | -38% [at 42.5 µM] (inactive) | – |
| CCCCCCCCCCCCCCCCOS(=O)(=O)O | 9.55% [at 42.5 µM] (inactive) | – |
| OC[C@H]1O[C@@H](O[C@@H]2[C@@H](CO)O[C@](O)(CO)[C@H]2O)[C@H](O)[C@@H](O)[C@H]1O | 3.83% [at 42.5 µM] (inactive) | – |
| C/C=C(\C)C(=O)OCC/C=C\CC | -5.86% (inactive) | – |
| CNCCc1ccccn1 | 0.721% [at 42.5 µM] (inactive) | – |
